Pf growth 96h: Primary qHTS for delayed death inhibitors of the malarial parasite plastid, 96 hour incubation; P. falciparum luciferase reporter growth, 96 h; Potency, µM (top dose mostly 28.7 µM), for inactives: at the top dose activity change, negative = inhibition, hits mostly inhibitors; hit rate 6.9% among 320,000; AID 504834, 2011; further: on the % scale 0 is the no-effect control and ±100 the full control effect
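Parasite growth measured via integrated firefly luciferase reporter in P. falciparum. Infected erythrocytes at 2% hematocrit, 0.05% parasitemia final were treated 96 hours at 37 C under 5% CO2, and luminescence was read.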
Pf growth 48h: Primary qHTS for delayed death inhibitors of the malarial parasite plastid, 48 hour incubation; P. falciparum luciferase growth in erythrocytes, 48 h; Potency, µM (doses to about 28.7 µM), without a hit: top-dose activity change, negative = inhibition, usual class: inhibitors; hit rate 5.9% among 310,000; AID 504832, 2011; further: on the % scale 0 is the no-effect control and ±100 the full control effect
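Luciferase-expressing P. falciparum in infected erythrocytes (2% hematocrit, 0.1% parasitemia final) in RPMI 1640/0.5% Albumax were exposed to compound for 48 hours at 37 C, 5% CO2; growth read as luminescence.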
NS1 function inh: qHTS Assay for Inhibitors of Influenza NS1 Protein Function; Potency, µM (highest dose often 46.1 µM), without a hit: at the top dose activity, positive = more growth; hit rate 0.4% among 270,000; calls by dose curve; further: actives are rising curves; nearly all actives have a fitted effect of over 50% in size
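Recovery from NS1-induced slow growth read by OD600 in budding yeast switched to galactose assay medium (pH 6.0, -URA) at 1:100 dilution. Compound 23 nl per well; the matching strain lacking NS1 serves as control.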
HCV inh: qHTS Assay for Inhibitors of Hepatitis C Virus (HCV). Huh7.5.1 HCVcc-Cre infection, luciferase reporter, 44 h. Potency, µM (top dose mostly 41.8 µM), inactives show at the highest dose activity change, negative = inhibition, actives largely listed as inhibitors. hit rate 3.4% among 340,000. AID 651820, 2012; further: on the % scale 0 is the no-effect control and ±100 the full control effect
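Whole-lifecycle infectious HCVcc-Cre system; cells 1,000/well, compound then virus (~0.5 moi) added 4 h after plating, 44 h culture. Luciferase read 15 sec following 15 min substrate incubation, room temp.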
VACV Venus inh: qHTS for Stage-Specific Inhibitors of Vaccinia Orthopoxvirus: Venus Reporter Primary qHTS; Vaccinia virus Venus reporter expression, fluorescence; Potency, µM (titrated, usually from 36.5 µM), for the others: at the highest dose activity change, negative = inhibition, hits mostly inhibitors; hit rate 0.46% among 330,000; calls by dose curve; tested in A549 cells; further: on the % scale 0 is the no-effect control and ±100 the full control effect; nearly all actives have a fitted effect of over 30% in size
Vaccinia mCherry: qHTS for Stage-Specific Inhibitors of Vaccinia Orthopoxvirus: mCherry Reporter Primary qHTS. Vaccinia virus mCherry reporter infection, fluorescence. Potency, µM (highest dose often 36.5 µM), inactives show at the top dose activity change, negative = inhibition, hits mostly inhibitors. hit rate 0.63% among 310,000. AID 720579, 2013; calls by dose curve; tested in A549 cells; further: on the % scale 0 is the no-effect control and ±100 the full control effect; nearly all actives have a fitted effect of over 35% in size
* hit, by the source's call; i = inactive; u = inconclusive; x = no result shown; [ ] = dose if it differs, or a comment. Only some compounds are listed: those with a hit (about 11% of all), similar ones and a draw of the others. Unless noted, the call rests on the fitted dose curve; in most records, active means well fitted inhibition curve with a large enough effect; inconclusive means small, poorly fitted or top-dose-only effect, or another doubt; inactive means no such curve, though single readings can be large or run the other way. Potency means the concentration at half of the fitted maximal effect.

SMILES	Pf growth 96h	Pf growth 48h	NS1 function inh	HCV inh	VACV Venus inh	Vaccinia mCherry
CCOC(=O)c1cc2c(=O)n3cccc(C)c3nc2n(CCOC)c1=NC(C)=O	6.57µM*	u	-2.1%	-25.5%	-21.8%	-7.9%
Cc1ccc(NC(=O)CCCn2nc(C)c3c(C)n(-c4ccccc4)nc3c2=O)cc1C	u	0.6%	3.7%	-7.0%	x	x
Cc1ccc(CCNC(=O)CNC(=S)N(Cc2ccccc2)Cc2cccnc2)cc1	16.4%	u	x	u	-15.5%	-14.3%
COC(=O)C1=C(c2ccccc2)C[C@@H]2CC[C@H]1N2C(=O)NC1CC1	x	x	x	9.2%	-1.2%	i
COc1cccc(-c2nn(C)c3sc(C(=O)NCCCN(C)Cc4ccccc4)cc23)c1	57.4%	2.08µM*	-2.2%	u	u	i
Cc1noc(C)c1S(=O)(=O)Nc1cccc(C(F)(F)F)c1	81.4%	5.1%	-53.7%	18.3%	x	x
Cc1ccc(C(=O)Nc2ccc(NC(=O)c3cccs3)cc2)cc1[N+](=O)[O-]	13.0%	13.9%	-5.4%	-19.7%	x	x
Cc1cc(C)c(C)c(S(=O)(=O)N2CCN(C(=O)c3cc(=O)[nH]c4ccccc34)CC2)c1C	u	u	14.0%	u	x	x
COc1cc(/C=C(\C#N)C(=O)NCC2CCCO2)ccc1O (stereo not given)	19.6%	-3.5%	-4.8%	-0.8%	0.7%	-5.7%
COc1cc(/C=N/NC(=O)Cn2nc([N+](=O)[O-])cc2C)cc(Br)c1OCc1ccccc1	x	-5.5%	10.5%	u	u	u
Clc1ccc(-c2c[n+]3c(n2-c2ccccc2)SCC3)cc1	0.165µM*	1.17µM*	x	-9.3%	-17.0%	i
O=C(Nc1ccccc1N1CCOCC1)c1ccc2c(c1)OCO2	17.1%	-19.0%	-11.9%	-13.9%	-3.0%	-3.0%
COC(=O)C1=C(c2ccc(OC)c(OC)c2)C[C@@H]2CC[C@H]1N2C(=O)NCCOc1ccccc1Cl	u	u	x	-26.0%	-18.9%	u
Cc1cccc(N2CCN(C(=O)Cn3cccc3)CC2)c1C	4.15µM*	x	-55.7%	-21.7%	-10.2%	-15.0%
Cc1cccc(NC2=NC3(CCCCC3)N=C(N)N2)c1	x	x	x	-24.2%	x	x
Cc1cccc(NC(=O)C2CCN(S(=O)(=O)c3c(C)nn(C)c3C)CC2)n1	u	9.0%	-1.9%	25.1µM*	-9.5%	i
O=[N+]([O-])c1ccc(-n2nnnc2CN2CCOCC2)cc1	6.57µM*	3.1%	4.5%	8.5%	-11.3%	i
COc1ccc(O)c(/C=N/NC(=S)Nc2cccnc2)c1	0.522µM*	u	x	u	u	11.2µM*
COc1ccc(N2C(=O)CCC(C(=O)N3CCCCC3)C2c2ccc(F)cc2)cc1 (stereo not given)	x	7.3%	7.0%	5.4%	1.0%	x
O=C(Nc1ccc(S(=O)(=O)N2CCOCC2)cc1)c1cccnc1	61.2%	u	8.6%	19.4%	-11.3%[7.34 µM]	-7.2%[7.34 µM]
CCCc1ccc(Oc2cn[nH]c2-c2ccc(O)c(C)c2O)cc1	10.4µM*	-25.8%	-78.7%	12.6µM*	-29.8%	-11.2%
COc1ccc(S(=O)(=O)c2cn(Cc3ccccc3)c3ccc(OC)cc3c2=O)cc1	x	x	x	x	6.0%	3.4%
O=C(Nc1ccc(Oc2ccccc2)cc1)c1cnc2n(c1=O)CCS2	13.1µM*	x	4.4%	u	-28.3%	u
CCN(CC)S(=O)(=O)c1ccc(OC(C)C)c(NC(=O)c2c3c(nc4ccccc24)CCN(Cc2ccccc2)C3)c1	2.94µM*	2.62µM*	-8.5%	u	-18.7%	-2.8%
CCC(=O)c1ccc(OCC(=O)OCC(=O)c2cc(C)n(C)c2C)cc1	13.1µM*	u	-12.4%	x	-16.5%	-2.0%
SMILES	Pf growth 96h	Pf growth 48h	NS1 function inh	HCV inh	VACV Venus inh	Vaccinia mCherry
Cc1ccc(-c2n[nH]c(=S)c3ccccc23)cc1	u	0.0%	x	2.0%	x	x
COc1ccc(C(C)=O)cc1CSc1nnc(Nc2ccccc2C)s1	4.15µM*	u	3.1%	u	x	x
O=C(COC(=O)/C=C/c1ccc(C(F)(F)F)cc1)NCC1CCCO1 (stereo not given)	22.0%	u	x	u	-5.5%	-12.9%
COC(=O)c1ccn(Cc2ccccc2Cl)n1	u	346.2%	x	15.8%	-6.3%	-2.7%
CCN(CC)S(=O)(=O)c1ccc(N2CCN(C)CC2)c(NC(=O)Nc2ccc(C)cc2)c1	u	9.28µM*	-4.3%	-13.3%	-15.8%	-17.4%
COCCN(CC1CCCN(C2Cc3ccccc3C2)C1)C(=O)c1cccs1 (stereo not given)	29.3%	u	-5.8%	-11.0%	-6.1%	i
O=C(CCNC(=O)c1ccc(Cl)cc1)Nc1ccc(F)cc1F	10.3%	-0.5%	-6.6%	0.2%	-14.9%	i
O=C(CCC1CCCCC1)NNC(=O)c1cnccn1	u	13.1µM*	5.2%	34.8%	-8.5%	-29.8%
CCCCC(C(=O)NC1CCCC1)N(C(=O)c1snc(C(N)=O)c1N)c1ccc(F)cc1 (stereo not given)	5.86µM*	u	7.6%	u	-6.7%	-5.0%
O=C(Nc1ccncc1)c1ccc(Cl)c(S(=O)(=O)N2CCc3ccccc32)c1	3.7µM*	3.29µM*	x	10µM*	-25.4%	-19.0%
COc1ccc(CCNC(=O)c2ccc3c(c2)OCO3)cc1	-2.5%	32.4%	-11.4%	1.8%	-6.8%	i
COCCNC(=O)CN(C(=O)Cn1nnc2ccccc21)c1ccc(F)c(Cl)c1	10.4µM*	17.5%	2.7%	14.5%	-15.8%	i
CSC(=S)N/N=C/c1ccc(Br)cc1	u	u	x	3.1%	x	x
COc1ccc(CC(=O)Nc2cccc(S(=O)(=O)N3CCCC3)c2)cc1OC	u	u	x	4.47µM*	x	x
O=[N+]([O-])c1ccc(SCc2c(F)cccc2Cl)nc1	38.4%	70.3%	0.5%	-1.7%	-9.4%	-8.2%
CCOC(=O)c1cccc(NC(=O)CCn2c(-c3ccc(F)cc3)cc(C(=O)OCC)c2C)c1	x	x	x	x	-9.6%	-12.0%
Cc1cc(C)nc(Nc2nc3ccccc3[nH]2)n1	10.4%	89.8%	-21.9%	39.7%	-13.5%	i
O=c1c2ccccc2nc(/C=C/c2cc(Br)ccc2O)n1CCCO	u	1.31µM*	4.0%	u	u	11.2µM*
Cc1cccc(-n2ccc(=O)c(C(=O)Nc3ccc(S(=O)(=O)N4CCOCC4)cc3)n2)c1	11.7µM*	-28.6%	9.8%	6.6%	x	x
CN1CCN(C2Cc3ccccc3Sc3ccc(Cl)cc32)CC1 (stereo not given)	16.9µM*	13.1µM*	-34.8%	u	-29.2%	u
Cc1ccc(CNC(=O)c2cc(S(=O)(=O)N3CCCCC3)ccc2N2CCOCC2)cc1	u	8.28µM*	x	u	-18.4%	u
COc1cccc(CN(C)Cc2nc(C3CC3)no2)c1	11.7µM*	75.3%	-3.6%	-2.7%	x	x

Bioassay records (PubChem BioAssay)
